# An excerpt weighted towards active compounds, which were near 2.8% of everything screened.
# IP6K1 inhibitor – IP6K1 kinase inhibition | 0.81% of 140,000 active | AID 1645851 | IP6K1 kinase, ADP-Glo luminescence, 2 h; active compounds read low | activity change, % (series mostly up to about 58 µM) | Q92551; in the data active = activity change below about -25%; note: % is set by controls: 0 for no effect and ±100 for the full control effect
#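 ADP-Glo luminescence measures ADP made by human IP6K1 during a 2 h RT reaction with ATP/IP6 (mix at 1.3 mM/130 uM); top library doses 57.5 and 19.1 uM final.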
# KDM5B inhibitor – blocks human KDM5B histone demethylase activity | Q9UGL1 | KDM5B demethylase, FDH-coupled NADH fluorescence (FDH is formaldehyde dehydrogenase) | Potency, µM (titrated, usually from 57.7 µM), usual class: inhibitors | 2.6% of 220,000 active | AID 1347165; note: potency is the fitted concentration of half-maximal effect; 0% is about no effect; nearly all actives have a fitted effect of over 70% in size
#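 qHTS format, multiple compound concentrations. Buffer 50 mM HEPES pH 7.5/0.01% Tween-20; 200 nM KDM5BΔAP final; 10 min compound preincubation; substrate-mix levels 12.5 µM peptide, 25 µM α-KG, 0.25 mM NAD⁺; 30 min RT; ΔRFU.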
# HEK293 viab – cell viability loss counter-screen; HEK-293-SNCA-luc viability, GF-AFC fluorescence, 24 h; Potency, µM (titrated, usually from 57.1 µM), for the others: at the top dose activity change, negative = cytotoxicity, most hits filed as cytotoxic; 0.12% of 150,000 active; AID 1671193;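 note: potency is the fitted concentration of half-maximal effect; 0% = DMSO-treated cells and -100% = medium-only wells without cells; nearly all actives have a fitted effect of over 30% in size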
#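 Cytotoxicity counterscreen: after 24 h compound treatment of genome-edited SNCA-luciferase HEK-293 cells, live-cell protease substrate GF-AFC read by fluorescence after 30 min; activity scaled between DMSO (0%) and medium-only (-100%), curves Hill-fitted.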
# SNCA expr inh – SNCA gene expression inhibition; HEK-293 SNCA-luciferase knock-in, luminescence, 24 h; Potency, µM (titrated, usually from 57.2 µM), inactives show at the highest dose activity change, negative = inhibition, usual class: inhibitors; 0.17% of 140,000 active; AID 1671194;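 note: potency is the fitted concentration of half-maximal effect; plate controls were DMSO cells for no effect and cell-free wells for full effect; nearly all actives have a fitted effect of over 45% in size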
# IP6K1 conf – human IP6K1 inhibition, confirmatory. shares compounds with IP6K1 inhibitor. recombinant IP6K1 kinase, ADP-Glo luminescence, 2 h. Potency, µM (highest dose often 49 µM), for the others: at the highest dose activity change, negative = inhibition, most hits filed as inhibitors. 13% of 1,200 active. AID 1645852; note: potency is the fitted concentration of half-maximal effect; % is set by controls: 0 for no effect and ±100 for the full control effect; nearly all actives have a fitted effect of over 65% in size
# * marks the source's active call; other numbers are inactive results; i = inactive; ? = inconclusive; . = no result shown; ! = a repeat was not active; [ ] = dose if it differs, or a comment. Unless noted, calls come from the whole dose curve; as a rule, active = well fitted curve in the direction sought with a large enough effect; inconclusive = small, poorly fitted or top-dose-only effect, or another doubt; inactive = no such curve, though single readings can be large; an effect the other way counts as inactive or inconclusive.
SMILES,IP6K1 inhibitor,KDM5B inhibitor,HEK293 viab,SNCA expr inh,IP6K1 conf
Cc1cccc(C(=O)N[C@@H](C)C(=O)N2CCN(c3ncccn3)CC2)c1,.,i,.,.,.
COc1ccc(NC(=O)c2c(NCc3ccc(N(C)C)cc3)sc3c2CCC3)cc1,-27*,?,-22%,29%,-11%
COCCNC(=O)c1ccc2oc(-c3ccnc(Cl)c3)nc2c1,8,.,4%[12.5 µM],-18%,.
COc1ccc(CN2CCN(c3cc(N(C)C)ncn3)CC2CCO)c(C)c1C (configuration not stated),-35*,?,-2%,21%,-9%
COc1ccc(CC(=O)N2CCc3nc4cc[nH]n4c(=O)c3C2)c(Cl)c1,14,?,0%,1%,.
CCn1c(C(=O)N(C2CC2)C2CC2)cc2c3c(ncn3C)c(Nc3cc(C)n(C)n3)nc21,-7,.,?,10%,-2%
COc1cc([C@H]2Oc3cc([C@H]4Oc5cc(O)cc(O)c5C(=O)[C@@H]4O)ccc3O[C@@H]2CO)ccc1O,-79*,.,-27%[23.9 µM],21%[25.6 µM],7.3µM*
Cc1ccccc1CNC(=O)c1nn(-c2ccccc2Cl)nc1CO,.,i,.,.,.
O=C1CCC2(CCCO2)CCN1Cc1cccc(F)c1F (configuration not stated),-31*,i,-2%,42%,-9%
COc1cccc(CNC(=O)C(C)Oc2ccccc2)c1 (configuration not stated),.,i,.,.,.
CCOc1ccc(/C=C(\C#N)C(=O)Nc2sc3c(c2C(=O)OC)C(C(=O)OC)CC3)cc1OC (configuration not stated),-29*,?,-4%,-12%,2.9µM*
Cc1ccc(NC(=O)NCc2c(-n3cccc3)sc3c2CCCC3)c(Cl)c1,-27*,i,0%,-17%,-20%
c1ccc(-c2ccc(N3CC[C@@]4(CCCNC4)C3)cc2)cc1,.,.,-3%,32%,.
O=C(NCCc1ccc(Cl)cc1)c1cc(-c2cc(Cl)cc(Cl)c2)c2cccn2n1,4,.,12%,-19%,.
CN(C)c1ccc(-c2ccnc(N[C@H]3CO[C@H]4[C@@H]3OC[C@H]4OC(=O)Nc3cccc(C#N)c3)n2)cc1,-1,i,-22%,-4%,.
COc1ccccc1-c1nccc2c(=O)cc(-c3ccccn3)oc12,-17,?,-16%[87.6 µM],?,.
O=C(Cn1ccn2nc(-c3ccccc3)c(CO)c2c1=O)Nc1ccc2c(c1)OCO2,5,i,7%,3%,.
CC1=C(C(=O)OC2CCCCC2)C(c2ccc([N+](=O)[O-])cc2)C2=C(CC(C)(C)CC2=O)N1 (configuration not stated),-36*,.,-4%,.,-24%
Cc1nn(Cc2ccccc2)c(C)c1[C@@H]1C=C[C@@H](NC(=O)CCCC(=O)O)C1,8,?,-2%[87.6 µM],10%[87.6 µM],.
CSC1=N/C(=C\c2cccc(Oc3ccccc3)c2)C(=O)S1,.,i,.,.,.
COCC(=O)N1CCN2C(=O)c3cc(-c4ccc5c(c4)OCO5)ccc3NC(=O)[C@H]2C1,-4,?,2%[87.6 µM],22%[87.6 µM],.
O=C(Nc1ccc2ncnc(N3CCCCC3)c2c1)c1ccsc1,4,i,?,-16%,.
Cc1ccc(-c2nc(C3CC(=O)N(C4CCCCC4)C3)no2)cc1C (configuration not stated),21,i,0%,-15%,.
C[C@@H](NC(=O)/C(C#N)=C/c1ccc(O)c(O)c1)c1ccccc1,.,.,-8%,9%,.
O=C(c1cccc(Cl)c1)N(Cc1cccc(F)c1)C1CCS(=O)(=O)C1 (configuration not stated),-37*,i,3%,7%,-14%
SMILES,IP6K1 inhibitor,KDM5B inhibitor,HEK293 viab,SNCA expr inh,IP6K1 conf
C=C1CCC2C(C)(C)C(O)CCC2(C)C1CCC(C)CCO (configuration not stated),-30*,.,1%,.,?
O=C(c1ccccc1F)N1CCC(CCOc2ccccc2)C1 (configuration not stated),19,i,2%,-3%,.
Cn1c(=O)c2c(-c3ccccc3Cl)[nH]cc2n(C)c1=O,.,i,.,.,.
CCCCCCCCS(=O)CCCCC(=O)OCC (configuration not stated),.,i,.,.,.
O=C1NC2(CCCN(C(=O)c3ccccn3)C2)Oc2ccccc21 (configuration not stated),34,i,1%[87.6 µM],39%[87.6 µM],.
CCC(=O)N1CCCCCCNC(=O)[C@@H]2CCC[C@@H]21,1,i,-1%,3%,.
CCCN(C(=O)Cn1ncc2c([nH]c3ccccc32)c1=O)c1ccc(F)cc1,-37*,i,14%,-29%,-16%
COc1cc(C2c3c(oc4ccccc4c3=O)C(=O)N2c2nnc(C(C)C)s2)cc(OC)c1OC (configuration not stated),-26*,i,-7%,-1%,6%
COc1ccc(C(=O)Nc2ccc(NC(=O)c3cccs3)cc2)cc1OC,-56*,?,?,-1%,0%
CC(=O)c1cccc(Nc2ncnc3c2cnn3C)c1,-38*,i,-6%,55%,?
COc1ccc(NC(=O)Cc2csc(COc3cccc(C)c3)n2)cc1OC,-27*,?,-2%,3%,34%
Cc1ccccc1-c1nc(NCc2cccs2)c2ccccc2n1,.,.,-27%,-19%,-2%
Cc1cccc(NC(=O)c2ccc[n+]([O-])c2)c1,.,i,.,.,.
O=C(NCCc1ccc(F)cc1)C(=O)NCC(c1cccs1)S(=O)(=O)c1ccccc1 (configuration not stated),-30*,i,-17%,22%,-3%
Cc1cc(C)c2nc(C)cc(Nc3cccc(C(=O)O)c3)c2c1,-25*,?,?,1%,-8%
Cc1ccccc1NC(=O)CCn1nc(-c2ccccc2)c2ccccc2c1=O,-25*,i,-15%,-6%,-10%
CN1C(C)(C)CCCC1(C)C,-35*,.,30%[23.9 µM],9%[25.6 µM],-2%
CCOc1cc(CNc2ccc(O)cc2)cc(Br)c1OCc1ccccc1,-43*,?,-11%,-6%,?
Cc1ccc(C)c(N2CCN(c3ncnc4c3nc3n4CCCC3)CC2)c1,-30*,i,-19%,23%,-3%
CC(Sc1ccc(F)cc1F)C(N)=O (configuration not stated),.,i,.,.,.
CNC(=O)C1CCN(C(=O)c2ccc(-c3ccccc3OC)cc2)CC1,3,.,3%[12.5 µM],26%,.
Cc1ccc(OCC(=O)Nc2ccc3nc(SCCOc4ccccc4)sc3c2)cc1,-27*,i,1%,33%,0%
Cc1cnc(Nc2ccc(CN3CCOCC3)cc2)nc1Nc1cccc(S(=O)(=O)NC(C)(C)C)c1,-16,.,?,76%,-2%
COc1cccc(NC(=O)c2cnc(SCC(=O)N3CCCc4ccccc43)n(C)c2=O)c1,-27*,i,-3%,9%,-3%
O=C1c2c(O)ccc(O)c2C(=O)c2c(NCCNCCO)ccc(NCCNCCO)c21,-39*,.,?,1.2µM*!,?
COc1ccc(NC(=O)c2cc(-c3ccc[nH]3)n[nH]2)cc1F,13,i,-2%,1%,?

# Compound activity deposited in PubChem BioAssay by National Center for Advancing Translational Sciences (NCATS).
